Screening data: PubChem, National Center for Advancing Translational Sciences (NCATS)
This excerpt belongs to a sample that is enriched for hits.
Methyltransferases: Primary Screen for Target Class Profiling of Small Molecule Inhibitors of Methyltransferases. AID 1745853, 2022. purified enzyme, MTase-Glo SAH luminescence; stronger effect = lower value. calls only at 40 µM. 25,000 compounds, 3.9% hits; call rule not given here
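Each enzyme was assayed with SAM and its substrate. SAH formation detected by MTase-Glo luminescence; single-point 40 uM screen[…].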
MTase-Glo ctr: detection enzyme interference, methyltransferase counter-screen. shares compounds with Methyltransferases. MTase-Glo coupled enzymes, SAH conversion luminescence, no MTase. Potency, µM (doses to about 57.3 µM), without a hit: top-dose activity change, negative = inhibition, actives largely listed as inhibitors. 180 compounds, 6% hits. AID 1745851; active = well fitted inhibition curve with a large enough effect; inconclusive = small, poorly fitted or top-dose-only effect; also: potency is read from the fitted curve at half-maximal effect
An asterisk follows results filed as active; ! = not confirmed by another sample; [ ] = remark or other dose. % is scaled to controls: 0 for no effect and ±100 for the full control effect.

Screening CCn1cnnc1CC1CCN(S(=O)(=O)c2ccc(OC)cc2)CC1 returned Methyltransferases inactive.
N=C(N)SCCc1cnc[nH]1 was read as Methyltransferases inactive.
`Cc1ccc(NC(=O)CSc2nnc3n(Cc4ccccc4)c(=O)c4ccccc4n23)c(C)c1` gave Methyltransferases inactive.
Screening Cc1noc(C)c1-c1cnc(Nc2ccncc2)c2c1CCO2 returned Methyltransferases active and MTase-Glo ctr -3%[85.7 µM].
Cc1ccc(NC(=O)N2CCn3cccc3C2C)cc1 (stereo not drawn) was read as Methyltransferases inactive.
`O=C(Nc1cc(-c2ccccc2)nn1-c1ccccc1)c1ccc([N+](=O)[O-])cc1` gave Methyltransferases inactive.
For COc1ccc(NC(=O)c2nc3sccn3c2-c2ccncc2)cc1 the results were Methyltransferases inactive.
Screening COC(=O)C1=CO[C@@H](O[C@@H]2O[C@H](CO)[C@@H](O)[C@H](O)[C@H]2O)[C@@H]2C(CO)=CC[C@H]12 returned Methyltransferases inactive.
For CCc1cc2c(cc3n2CC(C)(C(=O)NC2CCCCC2)N(CCc2ccc(Cl)cc2)C3=O)s1 (stereo not drawn) the results were Methyltransferases inactive.
Screening COc1ccc(-c2cc3n(n2)CC(C)(C(=O)NCc2ccccc2OC)N(c2ccc(C)c(Cl)c2)C3=O)cc1 (stereo not drawn) returned Methyltransferases inactive.
Screening CCCCNC(=O)c1ccc2c(=O)nc3c(-c4ccc(Cl)cc4)n[nH]n3c2c1 returned Methyltransferases inactive.
For O=C(NC1CCCN(c2cc(N3CCCC3)ncn2)C1)c1ccco1 (stereo not drawn) the results were Methyltransferases inactive.
`c1ccc(CN2CCc3c(sc4ncnc(N5CCOCC5)c34)C2)cc1` gave Methyltransferases active and MTase-Glo ctr -8%.
`CC(C)OCCCn1c(=O)c2ccccc2n2c(=O)n(Cc3ccccc3)nc12` gave Methyltransferases inactive.
`Cc1ccc(CNC(=O)CCc2nnc3n(Cc4ccc(F)cc4)c(=O)c4ccccc4n23)cc1` gave Methyltransferases inactive.
`COc1ccc(Nc2nc3c(S(=O)(=O)c4ccc(F)cc4)nnn3c3ccccc23)c(OC)c1` gave Methyltransferases inactive.
Screening N#Cc1cnc(N2CC3CCC(C2)N3CC(F)(F)F)s1 returned Methyltransferases active and MTase-Glo ctr -2%[85.7 µM].
Screening CCC(C)NC(=O)c1ccc2c(=O)n(C)c3nnc(SCC(=O)NC(C)C)n3c2c1 (stereo not drawn) returned Methyltransferases inactive.
For O=C(Nc1ccc2c(N3CCCCC3)ncnc2c1)c1ccccc1C(F)(F)F the results were Methyltransferases active and MTase-Glo ctr 1.7µM*.
For CC1CCC(NC(=O)C2c3cccn3CC(=O)N2CCC2=CCCCC2)CC1 (stereo not drawn) the results were Methyltransferases inactive.
For COCCN1C(=O)c2c(NC(C)=O)c3cc(F)ccc3n2CC1(C)C(=O)NC1CCCC1 (stereo not drawn) the results were Methyltransferases inactive.
`COc1cc2c(NC3CCN(CC4CCCCC4)CC3)nc(N3CCCN(C(C)C)CC3)nc2cc1OCCCN1CCCCC1` gave Methyltransferases active!.
Screening CCCn1c(=O)c2cc(F)ccc2n2c(SCc3ccccc3Cl)nnc12 returned Methyltransferases inactive.
For CCc1cc2c(cc3n2CC(C)(C(=O)NC2CCC(C)CC2)N(c2cccc(F)c2)C3=O)s1 (stereo not drawn) the results were Methyltransferases inactive.
`CCOC(=O)CC1(NC(=O)N2Cc3c(sc4c3CCCC4)-n3cccc3C2CC)CCCCC1` (stereo not drawn) gave Methyltransferases inactive.
For O=C(NCCCN1CCc2ccccc2C1)C1CCc2ncc(-c3ccc(F)cc3)n2C1 (stereo not drawn) the results were Methyltransferases active and MTase-Glo ctr -2%.
`COc1ccc(N(C(=O)c2ccco2)S(=O)(=O)c2ccc3c(c2)n(C)c(=O)n3C)cc1` gave Methyltransferases inactive.
For COc1ccc(OC)c(CNC(=O)c2cc3n(n2)CC(C)(C(=O)NCc2ccccc2)N(C)C3=O)c1 (stereo not drawn) the results were Methyltransferases inactive.
For CCOC(=O)Cc1ccc(NC(=O)N2CCn3cccc3C2C(C)C)cc1 (stereo not drawn) the results were Methyltransferases inactive.
Cc1cccc(CSc2nnc3n(C)c(=O)c4ccc(C(=O)NC5CCCC5)cc4n23)c1 was read as Methyltransferases inactive.
For Cc1cc2c(cc3n2CC(C)(C(=O)NC2CCCCC2)N(Cc2ccccc2C)C3=O)o1 (stereo not drawn) the results were Methyltransferases inactive.
`CC1CCC(NC(=O)C2(C)Cc3ccccc3C(=O)N2Cc2cccs2)CC1` (stereo not drawn) gave Methyltransferases inactive.
`CCCn1c(=O)c2ccc(Cl)cc2n2c(=O)n(Cc3cccc(Cl)c3)nc12` gave Methyltransferases inactive.
Screening Cc1cnc(CCNC(=O)Nc2ccc3c(c2)OCCO3)n1C1CCC1 returned Methyltransferases active and MTase-Glo ctr -4%.
Screening COc1ccc2c(c1)C(CN1CCN(c3ccc4oc(C(=O)O)cc4c3Cl)CC1)=CC(C)(C)CO2 returned Methyltransferases active and MTase-Glo ctr -6%.
For c1ccc(Cn2cc(CN3CCN(c4ccncc4)CC3)c(-c3cc4ccccc4o3)n2)cc1 the results were Methyltransferases active and MTase-Glo ctr 5%.
For COC(=O)c1ncn2c1C(=O)N(Cc1ccc(OC)c(OC)c1)C(C)(C(=O)NC1CCCCC1)C2 (stereo not drawn) the results were Methyltransferases inactive.
`CCCN1C(=O)c2c(C(=O)NCc3cccc(F)c3)ncn2CC1(C)C(=O)NCCC(C)C` (stereo not drawn) gave Methyltransferases inactive.
For Cn1c(=O)c2ccnn2c2ccc(C(=O)NCC3CCN(Cc4ccccc4F)CC3)cc21 the results were Methyltransferases active and MTase-Glo ctr 0%.
CCN1C(=O)c2c(C(=O)NCCc3ccc(C)cc3)ncn2CC1(C)C(=O)NC1CCCC1 (stereo not drawn) was read as Methyltransferases inactive.
COc1cc(/C=C/C(=O)OC[C@H]2O[C@H](O[C@]3(CO)O[C@H](CO)[C@@H](O)[C@@H]3O)[C@H](O)[C@@H](O)[C@@H]2O)cc(OC)c1O was read as Methyltransferases inactive.
O=C(c1cccc([N+](=O)[O-])c1)N1CCc2c(c3ccccc3n2CC2CC2)C1 was read as Methyltransferases inactive.
Screening Cn1c(=O)c2ccc(C(=O)NC3CCCC3)cc2n2c(=O)n(CC(=O)NCc3ccc(Cl)cc3)nc12 returned Methyltransferases inactive.
Screening CCCC1c2cccn2CCN1C(=O)Nc1cc(Cl)ccc1OC (stereo not drawn) returned Methyltransferases inactive.
CCOC(=O)C1CCC(CNC(=O)N2CCn3cccc3C2C)CC1 (stereo not drawn) was read as Methyltransferases inactive.
CSCC1OC(n2cnc3c(=O)[nH]cnc32)C(O)C1O (stereo not drawn) was read as Methyltransferases inactive.
For COc1cc(F)ccc1-c1nccc2c(=O)cc(-c3cnn(C)c3)oc12 the results were Methyltransferases inactive.
For Clc1ccc(Cn2c(CN3CCCC3)nc3ccccc32)cc1 the results were Methyltransferases inactive.
CCOc1ccccc1CNC(=O)C(CC)n1ccc2cc(S(=O)(=O)N3CCCCC3)ccc21 (stereo not drawn) was read as Methyltransferases inactive.
